An excerpt weighted towards active compounds, which were near 19% of everything screened.
DT40 TDP1 no CPT = qHTS for Inhibitors of human tyrosyl-DNA phosphodiesterase 1 (TDP1): qHTS in cells in absence of CPT. DT40 Tdp1-/- hTDP1 cells, no CPT, ATP luminescence, 48 h. Potency, µM (titrated, usually from 46.2 µM), inactives show top-dose activity change, negative = growth inhibition, usual class: inhibitors. actives 15% (n = 420,000); also: potency is read from the fitted curve at half-maximal effect; nearly all actives have a fitted effect of over 55% in size
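Compound effects on proliferation are scored in DT40 Tdp1-/-;hTDP1 cells in the absence of CPT. ATP levels (CellTiter-Glo luminescence) are recorded after a ≥48 hr, 37 °C incubation.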
HT1080 IDH1KD tx = toxicity to HT-1080 IDH1 knockdown cells (counter line); HT-1080 IDH1 knockdown viability, ATP luminescence, 48 h; Potency, µM (doses to about 46.1 µM), for inactives: at the highest dose activity, negative = toxicity, actives largely listed as cytotoxic; actives 2% (n = 360,000);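 also: potency is read from the fitted curve at half-maximal effect; 0% = DMSO wells and -100% = cell-free medium wells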
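In this qHTS, HT-1080 cells depleted of IDH1 are exposed for 48 h at 37 °C to compound titrations. Toxicity is scored from CellTiter-Glo luminescence, with DMSO as full viability and medium alone as none.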
IL-1B inflam inh = blocks inflammasome-driven IL-1 beta release. activity change, % at 57.5 µM. THP-1 LPS/ATP IL-1B secretion, AlphaLISA, 16 h; active compounds read low. actives 4.7% (n = 360,000); in the data active = activity change below about -50%; inconclusive = mostly about -30% to -49%
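Secreted IL-1B measured by AlphaLISA bead assay after 16 h compound exposure of THP-1 cells; compounds (final up to 57.5 uM) added 1 h before LPS (250 ng/mL) and ATP (1.25 mM) stimulation; lower signal means less secretion.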
HT1080-NT tox = kills 2HG-producing HT-1080-NT fibrosarcoma cells; HT-1080-NT fibrosarcoma viability, CellTiter-Glo ATP luminescence, 48 h; Potency, µM (series often up to 46.1 µM), for inactives: at the highest dose activity, negative = less viability, usual class: cytotoxic; actives 1.6% (n = 360,000);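 also: NT is the 2HG producing partner of a matched IDH1 knockdown line; potency is read from the fitted curve at half-maximal effect; 0% = DMSO-treated cells and -100% = media-only wells without cells; nearly all actives have a fitted effect of over 55% in size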
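Compounds were tested in concentration-response format on HT-1080-NT cells for 48 hours at 37 degrees C. Cell viability came from CellTiter-Glo luminescence; curves were classified by r2, response magnitude and activity.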
TDP1 cell CPT = growth inhibition of DT40 Tdp1-/-;hTDP1 cells with camptothecin (screen for TDP1 inhibitors). chicken DT40 Tdp1-/-;hTDP1 cells + 20 nM CPT, ATP luminescence, 48 h. Potency, µM (titrated, usually from 46.2 µM), for inactives: top-dose activity change, negative = growth inhibition, most hits filed as inhibitors. actives 12% (n = 420,000). AID 686979; also: potency is read from the fitted curve at half-maximal effect; nearly all actives have a fitted effect of over 55% in size
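Chicken DT40 Tdp1-/- cells stably complemented with human TDP1 were seeded at 400 cells/well in medium containing 20 nM camptothecin, exposed to pin-transferred compounds, and grown at 37 °C for at least 48 hr. Viability was read as ATP luminescence.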
An asterisk follows results filed as active; i = inactive; u = inconclusive; x = no result shown. Unless noted, calls follow the shape of the dose curve; as a rule, active = well fitted curve in the direction sought with a large enough effect; inconclusive = small, poorly fitted or top-dose-only effect, or another doubt; inactive = no such curve, though single readings can be large; an effect the other way counts as inactive or inconclusive. Unless noted, % is scaled to controls: 0 for no effect and ±100 for the full control effect.

SMILES | DT40 TDP1 no CPT | HT1080 IDH1KD tx | IL-1B inflam inh | HT1080-NT tox | TDP1 cell CPT
CCOC(=O)C1(C)C(C(=O)OC)=C(c2ccc(OC)cc2)c2ccccc2N1C(=O)OC (stereo unspecified) | 13µM* | 2.6% | -17.5 | 7.2% | 20.6µM*
O=C(Nc1cccc(S(=O)(=O)NC2=NCCC2)c1)c1ccc(C(F)(F)F)cc1 | u | 2.6% | -9.3 | -1.9% | u
Cc1cc(Cl)c(S(N)(=O)=O)cc1OCC(=O)NC1CCCCC1 | -17.3% | -6.3% | -3.6 | -5.0% | -21.1%
CCOc1ccc(C(C)=O)cc1CSC(=N)N | 20.6µM* | 0.2% | 3.6 | -10.1% | u
C[C@@H]1COC(=O)[C@H](NC(=O)OCC2c3ccccc3-c3ccccc32)C/C=C\C[C@@H](CC(=O)N[C@@H](CO)Cc2ccccc2)C(=O)N1 | 8.2µM* | 0.5% | 20.1 | 0.0% | 8.2µM*
CC1=C/C(=N\OS(=O)(=O)c2ccccc2)C(C)=CC1=O | 0.82µM* | 9.2µM* | -98.3* | 4.61µM* | 0.581µM*
COc1ccc(CNC(=O)c2sc(=O)n(Cc3ccc(S(=O)(=O)N(C)C)cc3)c2C)cc1 | u | u | -11.8 | -21.6% | u
c1ccc2c(c1)oc1c(NCC3CCCO3)ncnc12 (stereo unspecified) | 18.4µM* | -11.1% | 117.1 | -1.7% | u
O=S1(=O)CCS(=O)(=O)C1c1ccccc1 | u | 20.6µM* | u | 23.1µM* | u
O=C1CS(=O)(=O)N(Cc2ccccc2F)c2ccc(Br)cc21 | -15.6% | -1.1% | 21.4 | u | -5.5%
CCOC(=O)c1c(S(=O)(=O)N2CCCC(C(=O)NCc3ccccc3Cl)C2)c(C)n(C)c1C (stereo unspecified) | -21.7% | x | x | x | -27.7%
NS(=O)(=O)c1cccc(NC(=O)CCS(=O)(=O)c2ccc(Cl)cc2)c1 | 0.6% | -8.0% | 73.8 | -1.7% | 3.4%
O=c1oc2cc(O)ccc2c2ccccc12 | -13.2% | 8.5% | -20.6 | 0.7% | -6.3%
Clc1ccc(-c2c[n+]3c(n2-c2ccccc2)SCC3)cc1 | u | -2.2% | u | -12.5% | u
Cc1cccc(CS(=O)(=O)Cc2ccc(C(=O)NC3CCCCC3)o2)c1 | -14.4% | -2.1% | -5.3 | -5.0% | -16.8%
O=C(Nc1ccc(Br)cc1F)c1ccc2c(c1)N(Cc1ccccc1)C(=O)CS2=O (stereo unspecified) | 13µM* | -27.3% | -57.5* | u | 9.2µM*
CSc1ccccc1NC(=O)c1ccccn1 | 2.06µM* | 4.5% | -22.4 | 4.9% | 1.3µM*
CCN(c1ccccc1)S(=O)(=O)c1ccc(Oc2ccc(-n3ccnc3)cc2)nc1 | 8.2µM* | u | u | u | 5.17µM*
CCN(CC)c1ccc(/C=N/NC(=O)CNC(=O)/C=C/c2ccco2)cc1 | u | u | 24.9 | -22.1% | u
Cc1ccc(C)c(S(=O)(=O)N2CCCOC2CNC(=O)C(=O)NCCCN2CCOCC2)c1 (stereo unspecified) | 7.2% | 5.5% | i | -1.8% | 0.2%
CCCn1c(N)[n+](CC(=O)c2ccco2)c2ccccc21 | -12.7% | 0.5% | -58.6* | 1.2% | -2.2%
Cc1nnc(C)n1/N=C/c1cc(Br)cc(Br)c1O | -7.1% | u | 24.9 | u | -2.5%
Nc1ccc(Oc2ccc3nc(-c4ccccc4)c(-c4ccccc4)nc3c2)cc1 | 20.6µM* | -6.9% | -58.5* | -9.9% | u
Cc1onc(-c2ccccc2Cl)c1C(=O)OCC(=O)Nc1cccc(S(=O)(=O)N2CCOCC2)c1 | u | -6.7% | -6.5 | u | u
Cc1ccc(C(=O)OCC(=O)Nc2ccc(F)c(Cl)c2)o1 | -2.8% | 4.3% | -11.2 | -2.2% | 0.3%
SMILES | DT40 TDP1 no CPT | HT1080 IDH1KD tx | IL-1B inflam inh | HT1080-NT tox | TDP1 cell CPT
COc1ccc(OC)c(C(=O)NC(CC(N)=O)c2ccc(NCCOc3ccccc3)c([N+](=O)[O-])c2)c1 (stereo unspecified) | u | 0.2% | -2.9 | 6.3% | u
COc1cc(Cl)cc(C2NC(=S)NC(c3ccccc3)=C2C(C)=O)c1OCC(=O)O (stereo unspecified) | -9.8% | 19.2% | 3.5 | -0.3% | 3.9%
N#C/C(=C(/O)CCl)c1nc(-c2ccccc2)cs1 | 14.6µM* | -29.8% | -56.6* | -27.7% | 13µM*
COc1cccc(C(C(=O)NC2CCCCC2)N(C(=O)c2ccco2)c2ccccc2OC)c1 (stereo unspecified) | 11.6µM* | -14.0% | 3.7 | -8.8% | u
Cc1ccc(CC(=O)N(Cc2nc(-c3ccc(C)cc3)no2)C(C)C)cc1 | 23.1µM* | x | x | x | u
O=C(c1ccco1)N1CCN(C(=O)C(Sc2ccccc2)c2ccccc2)CC1 (stereo unspecified) | u | -13.9% | -3.4 | -17.4% | 16.4µM*
Cc1nc(-c2ccc(S(=O)(=O)Nc3ccc(Cl)c(C(F)(F)F)c3)cc2)co1 | -9.0% | x | x | x | u
Cc1ccccc1-c1noc(CSc2nc3ccccc3[nH]2)n1 | 6.51µM* | x | x | x | 18.4µM*
Cc1ccc(F)cc1CNC(=O)c1cc(COc2ccc3ncccc3c2)on1 | 10.3µM* | -15.9% | -29.0 | -15.8% | 4.11µM*
Cn1c(N2CCN(C(=O)NCc3ccccc3)CC2)nc2ccccc21 | -20.6% | 9.3% | -3.1 | 9.6% | u
CCCCC(c1nc2ccccc2[nH]1)n1c(-c2ccccc2)nc2cc(C)c(C)cc21 (stereo unspecified) | 23.1µM* | 17.6% | 0.0 | 19.6% | 14.6µM*
CC/C(=N\Nc1ccccc1[N+](=O)[O-])c1ccc(O)cc1 | -10.0% | 20.6µM* | -22.7 | u | -19.8%
Cc1cc(NCCCCO)n2c(nc3ccccc32)c1C#N | -19.7% | u | -23.9 | -20.7% | -21.8%
O=C(O)c1ccccc1-c1ccccc1C(=O)Nc1ccc2c(c1)oc(=O)c1ccccc12 | 13µM* | -7.5% | u | u | u

From PubChem BioAssay
